# In the supplement of paper PMC8728848:
# About 410 targets per protein were measured; listed, in parts, are those with the strongest signals and a random draw of the rest.
# B1: PX9937B-bvu-524-33-524 (Bacteroides vulgatus) (protein)
# chain: GTAYWKNPDQFTAFNTGLHALLREKSYNFFLLGEPRADIYGDNPIGGEASQGMERLPFNTINKENVGISNYGDMYKIINQINQMIAKTTETTILTEATQNYYLGEAYGMRAYLYFHLLRSWGDVVLYLDYTEGQNLDLSNITKGVSPATEVMEQIKKDIQASENAFGSDYSFKLGRHFWSAAATQMLKGEAYLWSGRQMNGGNSDYTIAKNAFENVKKADVGLVTSSFKDIFSFENKKNKEMIFTIHNGKDEYEMWGGYYRMRLIPAQDKMVKIYCDENGNSFVGTPDAQLNGLTQLQVRREFYFKGFRNNDTRWTTSLKAVYKKDAQGVVSYFGPITYKFQGTMLEGGSTRSFLDDFPIYRYADCLLQLAMAKVLLGEDPTEEINAVRERAYGSKYFNEHKAEIAYPNDNDPEFYTDNKWMKPDNAGALEAILKERLREFMFEGKRWYDIRLLGWDYVHQYSSAEQSRLLWPIDAGTLTNNSALKQTPGYE
# Experiments:
# Experiment in all cases: glycan array binding signal (z-score within array); higher = stronger binding
# Conditions in all cases: glycan notation: IUPAC condensed, linker removed
# [1] = target: Gal(b1-4)GlcNAc(b1-3)Gal(b1-4)GlcNAc(b1-3)Gal(b1-4)GlcNAc(b1-2)Man(a1-3)[Gal(b1-4)GlcNAc(b1-3)Gal(b1-4)GlcNAc(b1-3)Gal(b1-4)GlcNAc(b1-2)Man(a1-6)]Man(b1-4)GlcNAc(b1-4)[Fuc(a1-6)]GlcNAc
# Outline: (§1)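 From the Consortium for Functional Glycomics database, 3228 arrays were curated, keeping only those whose protein sequence was available. Binding is given as a within-array Z-score averaged across arrays sharing a protein sequence and across linkers. Negative Z-scores can be read as non-binding.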
# [2] = target: Gal(b1-4)GlcNAc(b1-3)Gal(b1-4)GlcNAc(b1-3)Gal(b1-4)GlcNAc(b1-3)Gal(b1-4)GlcNAc(b1-3)Gal(b1-4)GlcNAc(b1-2)Man(a1-3)[Gal(b1-4)GlcNAc(b1-3)Gal(b1-4)GlcNAc(b1-3)Gal(b1-4)GlcNAc(b1-3)Gal(b1-4)GlcNAc(b1-3)Gal(b1-4)GlcNAc(b1-2)Man(a1-6)]Man(b1-4)GlcNAc(b1-4)GlcNAc
# Outline: as §1
# [3] = target: Gal(b1-4)GlcNAc(b1-3)Gal(b1-4)GlcNAc(b1-6)[Gal(b1-3)]GalNAc
# Outline: as §1
# Gal6S(b1-4)Glc = target: Gal6S(b1-4)Glc
# Outline: as §1
# Gal6S(b1-4)GlcNAc6S = target: Gal6S(b1-4)GlcNAc6S
# Outline: as §1
# GalNAc(a1-3)GalNAc = target: GalNAc(a1-3)GalNAc
# Outline: as §1
# [4] = target: GalNAc(b1-4)GlcNAc(b1-3)GalNAc(b1-4)GlcNAc
# Outline: as §1
# GalNAc3S(b1-4)GlcNAc = target: GalNAc3S(b1-4)GlcNAc
# Outline: as §1
# [5] = target: GlcNAc(a1-4)Gal(b1-4)GlcNAc(b1-3)Gal(b1-4)GlcNAc
# Outline: as §1
# [6] = target: GlcNAc(a1-4)Gal(b1-4)GlcNAc(b1-3)Gal(b1-4)[Fuc(a1-3)]GlcNAc(b1-3)Gal(b1-4)[Fuc(a1-3)]GlcNAc
# Outline: as §1
# [7] = target: GlcNAc(b1-2)[GlcNAc(b1-4)]Man(a1-3)[GlcNAc(b1-4)][GlcNAc(b1-2)[GlcNAc(b1-6)]Man(a1-6)]Man(b1-4)GlcNAc(b1-4)[Fuc(a1-6)]GlcNAc
# Outline: as §1
# [8] = target: GlcNAc(b1-3)Gal(b1-4)GlcNAc(b1-3)Gal(b1-4)GlcNAc(b1-3)Gal(b1-4)GlcNAc(b1-3)Gal(b1-4)GlcNAc(b1-2)Man(a1-3)[GlcNAc(b1-3)Gal(b1-4)GlcNAc(b1-3)Gal(b1-4)GlcNAc(b1-3)Gal(b1-4)GlcNAc(b1-3)Gal(b1-4)GlcNAc(b1-2)Man(a1-6)]Man(b1-4)GlcNAc(b1-4)[Fuc(a1-6)]GlcNAc
# Outline: as §1
# GlcNAc(b1-3)Man = target: GlcNAc(b1-3)Man
# Outline: as §1
# Kdn(a2-3)Gal(b1-3)GlcNAc = target: Kdn(a2-3)Gal(b1-3)GlcNAc
# Outline: as §1
# [9] = target: Kdn(a2-3)Gal(b1-4)[Fuc(a1-3)]GlcNAc
# Outline: as §1
# Kdn(a2-6)Gal(b1-4)GlcNAc = target: Kdn(a2-6)Gal(b1-4)GlcNAc
# Outline: as §1
# [10] = target: Neu5Ac(a2-3)Gal(b1-3)GalNAc(b1-3)Gal(a1-4)Gal(b1-4)Glc
# Outline: as §1
# [11] = target: Neu5Ac(a2-3)Gal(b1-3)GalNAc(b1-4)[Neu5Ac(a2-3)]Gal(b1-4)Glc
# Outline: as §1
# [12] = target: Neu5Ac(a2-3)Gal(b1-3)[Fuc(a1-4)]GlcNAc(b1-3)Gal(b1-3)[Fuc(a1-4)]GlcNAc
# Outline: as §1
# [13] = target: Neu5Ac(a2-3)Gal(b1-3)[Fuc(a1-4)]GlcNAc(b1-3)Gal(b1-4)[Fuc(a1-3)]GlcNAc
# Outline: as §1
# [14] = target: Neu5Ac(a2-3)Gal(b1-4)GlcNAc(b1-3)Gal(b1-4)[Fuc(a1-3)]GlcNAc
# Outline: as §1
# [15] = target: Neu5Ac(a2-3)[Neu5Ac(a2-6)]GalNAc
# Outline: as §1
# [16] = target: Neu5Ac(a2-6)Gal(b1-4)GlcNAc(b1-2)Man(a1-3)[Neu5Ac(a2-6)Gal(b1-4)GlcNAc(b1-2)Man(a1-6)]Man(b1-4)GlcNAc(b1-4)[Fuc(a1-6)]GlcNAc
# Outline: as §1
# [17] = target: Neu5Ac(a2-6)Gal(b1-4)GlcNAc(b1-2)Man(a1-6)[GlcNAc(b1-2)Man(a1-3)]Man(b1-4)GlcNAc(b1-4)GlcNAc
# Outline: as §1
# [18] = target: Neu5Ac(a2-8)Neu5Ac(a2-3)Gal(b1-3)GalNAc(b1-4)[Neu5Ac(a2-8)Neu5Ac(a2-3)]Gal(b1-4)Glc
# Outline: as §1
# [19] = target: Neu5Ac(a2-8)Neu5Gc(a2-3)Gal(b1-4)GlcNAc
# Outline: as §1
binder,measurement,setting,value
B1,glycan array binding signal (z-score),[1],2.54
same,glycan array binding signal (z-score),[2],8.61
same,glycan array binding signal (z-score),[3],3.08
same,glycan array binding signal (z-score),Gal6S(b1-4)Glc,-0.101
same,glycan array binding signal (z-score),Gal6S(b1-4)GlcNAc6S,-0.297
same,glycan array binding signal (z-score),GalNAc(a1-3)GalNAc,-0.035
same,glycan array binding signal (z-score),[4],-0.144
same,glycan array binding signal (z-score),GalNAc3S(b1-4)GlcNAc,-0.324
same,glycan array binding signal (z-score),[5],-0.254
same,glycan array binding signal (z-score),[6],0.453
same,glycan array binding signal (z-score),[7],-0.459
same,glycan array binding signal (z-score),[8],5.78
same,glycan array binding signal (z-score),GlcNAc(b1-3)Man,0.006
same,glycan array binding signal (z-score),Kdn(a2-3)Gal(b1-3)GlcNAc,-0.588
same,glycan array binding signal (z-score),[9],-0.28
same,glycan array binding signal (z-score),Kdn(a2-6)Gal(b1-4)GlcNAc,-0.409
same,glycan array binding signal (z-score),[10],-0.124
same,glycan array binding signal (z-score),[11],0.323
same,glycan array binding signal (z-score),[12],-0.529
same,glycan array binding signal (z-score),[13],-0.189
same,glycan array binding signal (z-score),[14],0.162
same,glycan array binding signal (z-score),[15],-0.279
same,glycan array binding signal (z-score),[16],0.782
same,glycan array binding signal (z-score),[17],0.042
same,glycan array binding signal (z-score),[18],-0.231
same,glycan array binding signal (z-score),[19],5.74
